In the library only some 12% were active in any assay of this set; here they are far more common.
BAZ2B block – qHTS Assay for Inhibitors of BAZ2B. Bromodomain adjacent to zinc finger domain protein 2B (Homo sapiens), Q9UIF8. AlphaScreen BAZ2B-H3K14Ac peptide displacement. Potency, µM (doses to about 114 µM), inactives show top-dose activity change, negative = inhibition, hits mostly inhibitors. 4.4% of 360,000 active; also: potency is read from the fitted curve at half-maximal effect; % is scaled to controls: 0 for no effect and ±100 for the full control effect; nearly all actives have a fitted effect of over 60% in size
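Complex of BAZ2B and biotin-H3K14Ac (50 nM apiece) forms over 30 min at RT, then faces library compounds up to 110 uM for another 30 min; AlphaScreen beads added, 20 min dark incubation, luminescence read.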
PLK1 PBD inh – qHTS for Inhibitors of PLK1-PDB (polo-like kinase 1 - polo-box domain): Primary Screen. Serine/threonine-protein kinase PLK1 (Homo sapiens), P53350. Plk1 PBD binding of FITC phosphopeptide, fluorescence polarization. Potency, µM, inactives show max response, negative = inhibition, most hits filed as inhibitors. 2.8% of 360,000 active; also: potency is read from the fitted curve at half-maximal effect; series mostly up to about 57 µM; % is scaled to controls: 0 for no effect and ±100 for the full control effect; nearly all actives have a fitted effect of over 65% in size
PI5P4Ka inh – qHTS for Inhibitors of phosphatidylinositol 5-phosphate 4-kinase (PI5P4K); Phosphatidylinositol 5-phosphate 4-kinase type-2 alpha (Homo sapiens), P48426; PI5P4Kalpha enzyme, ADP-Glo luminescence, 60 min; hits give low values; max response, %; 1.2% of 330,000 active; active = max response of -50% or lower; inconclusive = between -30% and -50%; inactive = -30% or higher; also: value at the top dose of about 77 µM; % is scaled to controls: 0 for no effect and ±100 for the full control effect
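Luminescence from ADP-Glo served as readout of PI5P4Kalpha activity in a qHTS format. Reaction: enzyme, substrate, compound, ATP at 5 microM final, 60 min at RT.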
JMJD2A Tudor inh – qHTS Assay for Inhibitors of JMJD2A-Tudor Domain; AlphaScreen JMJD2A-Tudor / H3K4me3 peptide binding; Potency, µM (doses to about 114 µM), inactives show at the top dose activity change, negative = inhibition, actives largely listed as inhibitors; 4.4% of 390,000 active; AID 504339, 2011; also: potency is read from the fitted curve at half-maximal effect; % is scaled to controls: 0 for no effect and ±100 for the full control effect; nearly all actives have a fitted effect of over 50% in size
HP1b binding inh – HTS for Inhibitors of HP1-beta Chromodomain Interactions with Methylated Histone Tails. AlphaScreen HP1-beta / biotin-H3K9me3 peptide binding. AID 540317, 2011. Potency, µM (top dose mostly 114 µM), for the others: at the top dose activity change, negative = inhibition, most hits filed as inhibitors. Chromobox protein homolog 1 (Homo sapiens), P83916. 0.56% of 390,000 active; also: potency is read from the fitted curve at half-maximal effect; nearly all actives have a fitted effect of over 70% in size
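HP1-beta protein (50 nM final) preincubated 30 min at room temperature with biotinylated H3(1-18)K9me3 peptide (50 nM) in PBS pH 7.4, 0.01% Tween-20, then compound added for 30 min. AlphaScreen streptavidin donor/nickel chelate acceptor beads (10 ug/mL final), 30 min dark, luminescence read.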
G9a inh – qHTS Assay for Inhibitors of Histone Lysine Methyltransferase G9a; Histone-lysine N-methyltransferase EHMT2 (Homo sapiens), Q96KQ7; G9a H3K9 monomethylation, AlphaScreen, 2 h; 8.8% of 350,000 active; Potency, µM (titrated, usually from 102 µM), for inactives: at the highest dose activity, negative = inhibition, most hits filed as inhibitors; AID 504332, 2011; also: potency is read from the fitted curve at half-maximal effect; % is scaled to controls: 0 for no effect and ±100 for the full control effect; nearly all actives have a fitted effect of over 75% in size
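Step 1: enzyme (final 20 nM) with compound, 15 min RT. Step 2: substrate peptide 500 nM and SAM 20 uM, 2 h RT. Step 3: anti-H3K9me1 antibody and AlphaScreen beads, 10 min, then plate read.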
* marks the source's active call; other numbers are inactive results; ? = inconclusive; . = no result shown; [ ] = remark or other dose. Unless noted, calls follow the shape of the dose curve; as a rule, active = well fitted curve in the direction sought with a large enough effect; inconclusive = small, poorly fitted or top-dose-only effect, or another doubt; inactive = no such curve, though single readings can be large; an effect the other way counts as inactive or inconclusive.

SMILES	BAZ2B block	PLK1 PBD inh	PI5P4Ka inh	JMJD2A Tudor inh	HP1b binding inh	G9a inh
Cc1cc(C)n2c(SCC(=O)N(CCC#N)c3ccc4c(c3)OCCO4)nnc2n1	.	?	-61.4*	.	.	.
Cc1ccc(NC(=O)CN2C(=O)N/C(=C/c3cc(C)n(-c4ccc(C(=O)O)cc4)c3C)C2=O)cc1	39.8µM*	-28.7%	-53.3*	79.4µM*	-18.0%	28.2µM*
CCOc1cc(/C=C2\SC(=O)N(c3ccc(O)cc3)C2=O)ccc1O	-10.7%	39.7%	1.2	-16.5%	11.9%	12.7%[12.7 µM]
Cc1ccc(Cc2c(C)nc3nc(SCC(=O)NCCC(C)C)nn3c2C)cc1	-2.6%	.	.	-17.7%	14.7%	-4.5%[59 µM]
COc1cccc(-c2ccc3c(c2)O[C@@H](CN(C)Cc2cncnc2)[C@@H](C)CN([C@H](C)CO)S3(=O)=O)c1	.	-16.7%	2.8	.	.	.
O=C(Nc1ccccc1NC(=O)c1ccco1)c1ccccc1	-0.1%	-3.9%	-2.4	-5.8%	2.2%	-8.4%[59 µM]
C1CSC2(N1)C1CC3CC(C1)CC2C3 (stereo unspecified)	-2.1%	-4.2%	5.9	-32.5%	-3.8%	6.31µM*
CCC(=O)N1CCc2cc(S(=O)(=O)NCCC(=O)Nc3ccc(C)cc3C)ccc21	.	.	.	-6.0%	34.6%	-1.4%[59 µM]
O=C(NCc1ccc(Cl)cc1)c1ccc(NC(=O)C2CCCO2)cc1 (stereo unspecified)	-0.2%	-2.0%	-6.5	0.0%	31.2%	?
COc1ccc(Cn2c(C(=O)O)c(CNC3CCCCCC3)c3ccc(OC)cc32)cc1	?	.	.	-12.8%	30.7%	-8.5%[59 µM]
COc1ccccc1OCCOc1ccc(/C=C2\C(=N)N3N=C(S(C)(=O)=O)SC3=NC2=O)cc1	50.1µM*	13.4µM*	-81.3*	22.4µM*	-14.1%	2.9%[2.33 µM]
CCOc1cc(N2CCOCC2)c(OCC)cc1NC(=O)CN1CCc2ccccc2C1	20µM*	-0.3%	0.1	1.41µM*	?	15.3%[2.33 µM]
CC(/C=C1\SC(=S)N(CC(=O)O)C1=O)=C\c1ccccc1	-15.5%	?	-9.0	-16.7%	-0.7%	12.5%[59 µM]
Cc1ccc(/C=C/C(=O)c2ccccc(=O)c2O)cc1C	70.8µM*	29.9µM*	-21.0	79.4µM*	?	28.2µM*
Cc1ccccc1COc1ccc(/C=C(\C#N)C(N)=O)cc1	-11.4%	-8.3%	5.8	-5.4%	18.9%	0.4%
CCOC(=O)N1CCN(C(=O)CN(c2ccccc2F)S(=O)(=O)c2ccc(C)cc2)CC1	2.5%	.	.	-21.6%	13.2%	-30.0%[59 µM]
COc1ccc(C(=O)NN2C(=O)C3C4C=CC(O4)C3C2=O)cc1 (stereo unspecified)	0.1%	-6.1%	-5.3	-10.9%	10.7%	4.47µM*
O=C(CCC(=O)N/N=C/c1ccc(Br)s1)NCc1ccccc1	5.4%	1.4%	-4.2	1.4%	31.7%	5.7%[59 µM]
CCCOc1ccc(-c2nc(C#N)c(NCC3CCCO3)o2)cc1 (stereo unspecified)	50.1µM*	2.9%	.	?	-29.1%	70.8µM*
CSc1nc(SCC(=O)O)c2sc3nc(-c4ccccc4)c4c(c3c2n1)CCC4	22.4µM*	11.9µM*	-17.5	28.2µM*	?	17.8µM*
Cc1ccc(S(=O)(=O)NCC(=O)OCC(=O)NCc2ccc3c(c2)OCO3)cc1	12.0%	-5.7%	-5.8	-16.0%	-2.6%	56.2µM*
CN1C(=O)/C(=C2\SC(=S)N(CCCCCC(=O)O)C2=O)c2ccccc21	-20.6%	?	-0.4	?	39.8µM*	-27.4%
Cc1ccc(NC(=S)N2CCC(c3ccc(C)cc3)C2)cc1 (stereo unspecified)	0.6%	21.2µM*	-10.0	-25.3%	-20.9%	10µM*
Cc1nc2nc(SCC(=O)N3CCOCC3)nn2c(C)c1Cc1c(F)cccc1Cl	1.2%	-14.3%	1.6	-14.6%	27.0%	22.4µM*
COc1nc(C)nc2c1sc1nc3c(cc12)COC(C)(C)C3	-2.0%	26.7µM*	-14.3	-15.8%[11.4 µM]	-12.8%	21.6%[12.7 µM]
SMILES	BAZ2B block	PLK1 PBD inh	PI5P4Ka inh	JMJD2A Tudor inh	HP1b binding inh	G9a inh
COc1ccc(-c2cc(C(F)F)n3ncc(C(=O)Nc4cc(C)on4)c3n2)cc1	79.4µM*	-6.8%	-1.2	-6.9%	9.7%	.
CCCCCCCCCCCCCCCCCC(=O)OCC(C)O (stereo unspecified)	.	.	.	.	.	25.1µM*
CN(Cc1cccs1)C(=O)/C=C/c1ccccc1[N+](=O)[O-]	-3.7%	0.1%	0.4	-4.5%	12.7%	-8.2%
Cc1ccc(-c2cc(C(=O)Nc3nccs3)c3ccccc3n2)o1	-36.3%	?	?	?	17.0%	4.47µM*
O=C(c1ccc([N+](=O)[O-])cc1)N1CCN(c2ncc(Br)cn2)CC1	22.6%	26.7µM*	-8.2	-10.1%	18.2%	0.6%
COc1ccc(/C=C2\S/C(=N/S(=O)(=O)c3cccs3)NC2=O)cc1	.	23.8µM*	-23.5	-34.3%	14.7%	?
CC1CC(NC(=O)Cc2ccc(Br)cc2)CC(C)(C)C1 (stereo unspecified)	11.9%	5.97µM*	2.5	39.8µM*	8.2%	-6.9%[59 µM]
COc1cccc(CNC(=O)NCc2noc3ccc(C)cc23)c1	-11.9%	.	.	-10.6%	30.6%	-32.5%[59 µM]
CN(C)S(=O)(=O)c1ccc(Cl)c(NC(=O)CN2CCCCCC2)c1	-1.7%	-4.1%	7.7	-15.5%	18.1%	6.9%
Cc1ccc(NC(=O)CNCc2ccc(Cl)cc2Cl)cc1S(=O)(=O)N(C)C	25.1µM*	-6.4%	1.8	20µM*	35.5µM*	10µM*
O=C(c1cc(F)c(F)cc1Cl)N1CCCc2ccccc21	9.9%	-12.1%	3.0	3.4%	31.8%	.
CCCCc1ccc(NC(=O)C2CCCC2)cc1	.	-14.4%	1.2	31.8%	30.0%	.
CCCOc1ccc(CNC(=O)c2ccc3nc(N4CCOCC4)sc3c2)cc1	-23.3%	-6.9%	-4.7	-9.0%	49.1%	6.0%
CC(=O)Nc1ccc(NC(=O)Cn2cc3c(n2)CCCCC3)cc1	-34.9%	.	.	-16.8%	37.7%	15.8µM*
O=C(Nc1ccc2nccnc2c1)Nc1ccccc1Cl	-12.8%	23.8µM*	-7.1	20µM*	21.8%	?
CN(CC(=O)Nc1ccc(Cl)c(Cl)c1)CC(=O)N1CCCCCC1	.	-0.2%	2.2	.	.	.
Cc1ccc(N2CC(C(=O)Nc3ccc(N(C)C)cc3)CC2=O)cc1C (stereo unspecified)	?	-0.4%	-6.2	56.2µM*	-5.7%	-30.2%[12.7 µM]

Screening results deposited in PubChem BioAssay by National Center for Advancing Translational Sciences (NCATS).
